Screens from PubChem.
DT40 TDP1 CPT: DT40-hTDP1 cell growth loss with CPT; 420,000 compounds, 12% hits; Potency, µM (top dose mostly 46.2 µM), without a hit: at the top dose activity change, negative = growth inhibition, hits mostly inhibitors; AID 686979; chicken DT40 Tdp1-/-;hTDP1 cells + 20 nM CPT, ATP luminescence, 48 h; note: potency is the fitted concentration of half-maximal effect; % is set by controls: 0 for no effect and ±100 for the full control effect; nearly all actives have a fitted effect of over 55% in size
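Cell growth measured by CellTiter-Glo luminescence after a minimum 48 h, 37 C compound exposure with 20 nM CPT in Tdp1-knockout DT40 cells stably expressing hTDP1, seeded 400/well; qHTS titration format.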
ASM inhibitor: inhibitors of human secretory acid sphingomyelinase. P17405. placental ASM, HMU-PC fluorogenic substrate, 60 min. Potency, µM (series often up to 57.5 µM), for the others: at the top dose activity change, negative = inhibition, usual class: inhibitors. 340,000 compounds, 0.006% hits. AID 504937; note: potency is the fitted concentration of half-maximal effect
Target sequence (P17405 47-631 limits assumed): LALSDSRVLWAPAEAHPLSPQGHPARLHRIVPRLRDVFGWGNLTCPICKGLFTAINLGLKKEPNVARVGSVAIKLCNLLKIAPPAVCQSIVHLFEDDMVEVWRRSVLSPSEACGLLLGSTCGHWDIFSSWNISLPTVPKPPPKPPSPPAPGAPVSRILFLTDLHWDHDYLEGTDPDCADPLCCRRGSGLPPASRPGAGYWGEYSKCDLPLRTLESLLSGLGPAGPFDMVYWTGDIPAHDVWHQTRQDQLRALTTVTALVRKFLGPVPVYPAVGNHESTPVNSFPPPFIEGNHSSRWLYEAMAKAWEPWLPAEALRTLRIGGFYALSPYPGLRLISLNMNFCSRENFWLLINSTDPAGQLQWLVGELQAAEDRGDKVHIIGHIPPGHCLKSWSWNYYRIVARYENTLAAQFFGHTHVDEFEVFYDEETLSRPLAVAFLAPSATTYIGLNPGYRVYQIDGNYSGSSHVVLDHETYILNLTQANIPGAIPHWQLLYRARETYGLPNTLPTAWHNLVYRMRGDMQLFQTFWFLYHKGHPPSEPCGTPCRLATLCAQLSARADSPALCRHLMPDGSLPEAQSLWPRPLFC
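Fluorescence read-out (Ex 386 nm, Em 447 nm) after stopping the reaction at pH 10. Enzyme: ASM from human placenta; substrate HMU-PC0, 9 uM final; 60 min, 37 °C. Compound preincubation 10 min, ambient temperature.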
TGFb SMAD3 inh: inhibitors of TGF-b signaling; HepG2 CAGA-GFP TGF-b/SMAD3 reporter, GFP fluorescence, 18 h; TGF-beta stimulated, 500 pg/mL final; Potency, µM (doses to about 46.1 µM), without a hit: top-dose activity, negative = inhibition, usual class: inhibitors; 410,000 compounds, 1.2% hits; AID 588855; note: potency is the fitted concentration of half-maximal effect; % is set by controls: 0 for no effect and ±100 for the full control effect; nearly all actives have a fitted effect of over 65% in size
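Using HEPG2 CAGA-GFP reporter cells at 1000 cells/well, we pinned test compounds, stimulated with recombinant TGF-beta (500 pg/mL final) and measured total well GFP after 18 h.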
IL-1B inflam inh: blocks inflammasome-driven IL-1 beta release; THP-1 LPS/ATP IL-1B secretion, AlphaLISA, 16 h; active compounds read low; activity change, % at 57.5 µM; 360,000 compounds, 4.7% hits; in the data active = activity change below about -50%; inconclusive = mostly about -30% to -49%; note: % is set by controls: 0 for no effect and ±100 for the full control effect
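Secreted IL-1B measured by AlphaLISA bead assay after 16 h compound exposure of THP-1 cells; compounds (final up to 57.5 uM) added 1 h before LPS (250 ng/mL) and ATP (1.25 mM) stimulation; lower signal means less secretion.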
HepG2 tox: counter-screen for TGF-b inhibitors: cytotoxicity in HepG2 cells | HepG2 CAGA-GFP viability, ATP luminescence, 18 h | Potency, µM (highest dose often 46.1 µM), for the others: at the top dose activity change, negative = cytotoxicity, hits mostly cytotoxic | 410,000 compounds, 0.76% hits; note: potency is the fitted concentration of half-maximal effect
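CellTiter-Glo luminescence gave cytotoxicity after 18 hours at 37 degrees C. The cells were HepG2 CAGA-GFP in 1% FBS DMEM, stimulated with 500 pg/mL TGF-beta after compound addition. %Activity was normalised to no-cell wells (complete cell-killing) and DMSO (no toxicity), and curves were fitted and classified.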
TDP1 cell noCPT: qHTS for Inhibitors of human tyrosyl-DNA phosphodiesterase 1 (TDP1): qHTS in cells in absence of CPT. DT40 Tdp1-/- hTDP1 cells, no CPT, ATP luminescence, 48 h. Potency, µM (series often up to 46.2 µM), for the others: top-dose activity change, negative = growth inhibition, actives largely listed as inhibitors. 420,000 compounds, 15% hits. AID 686978, 2013; note: potency is the fitted concentration of half-maximal effect; % is set by controls: 0 for no effect and ±100 for the full control effect; nearly all actives have a fitted effect of over 55% in size
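Growth of hTDP1-complemented DT40 Tdp1-knockout cells is measured by ATP luminescence after at least 48 hr compound exposure at 37 °C, with DMSO substituting for the 20 nM CPT used in the parallel screen.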
Numbers without * were called inactive; [ ] = dose if it differs, or a comment. Hits are enriched below; roughly 19% of the tested compounds scored in any of these assays. Unless noted, calls come from the whole dose curve; as a rule, active = well fitted curve in the direction sought with a large enough effect; inconclusive = small, poorly fitted or top-dose-only effect, or another doubt; inactive = no such curve, though single readings can be large; an effect the other way counts as inactive or inconclusive.

Cc1ccc(C2(C)NC(=O)N(CC(=O)N3CCN(S(=O)(=O)c4ccc(Cl)s4)CC3)C2=O)cc1 (stereo unspecified) was read as DT40 TDP1 CPT 21µM*, ASM inhibitor -5%, TGFb SMAD3 inh inconclusive, IL-1B inflam inh -6, HepG2 tox -13% and TDP1 cell noCPT inconclusive.
Nc1nonc1C(=O)N/N=C/c1cc2c(cc1[N+](=O)[O-])OCO2 was read as DT40 TDP1 CPT 1%, ASM inhibitor -3%, TGFb SMAD3 inh 17%, IL-1B inflam inh -8, HepG2 tox -11% and TDP1 cell noCPT 11%.
For COc1cc(/C=C(\C#N)c2nc3ccccc3[nH]2)ccc1OCc1ccccc1F the results were DT40 TDP1 CPT inconclusive, TGFb SMAD3 inh -1%, HepG2 tox -12% and TDP1 cell noCPT -27%.
Screening CCC(=O)N1CCC2(CC1)Oc1ccc(F)cc1C(=O)C21CC(c2ccc(Cl)cc2)=NO1 (stereo unspecified) returned DT40 TDP1 CPT inconclusive, ASM inhibitor -2%, TGFb SMAD3 inh -1%, IL-1B inflam inh inconclusive, HepG2 tox -19% and TDP1 cell noCPT 26µM*.
`COc1ccc(-c2nn3c(-c4ccccc4C)nnc3c3ccccc23)cc1` gave DT40 TDP1 CPT inconclusive, TGFb SMAD3 inh inconclusive, HepG2 tox -105% and TDP1 cell noCPT inconclusive.
Screening C/C=C\C=C\C(=O)Nc1cccc(C2=NOC3(C2)C[C@H](C(N)=O)N(C(=O)c2ccccc2C(=O)c2ccccc2)C3)c1 (stereo partly specified) returned DT40 TDP1 CPT inconclusive, ASM inhibitor -9%, TGFb SMAD3 inh inconclusive, IL-1B inflam inh -12, HepG2 tox -10% and TDP1 cell noCPT 16µM*.
For CC(C)c1cccc(C(C)C)c1NC(=S)Nc1cccc(Cl)c1 the results were DT40 TDP1 CPT inconclusive, ASM inhibitor -1%, TGFb SMAD3 inh inconclusive, HepG2 tox -26% and TDP1 cell noCPT 21µM*.
For CCn1cc(C(=O)OCC(=O)Nc2c(C)cccc2C)c(=O)c2ccc(C)nc21 the results were DT40 TDP1 CPT 16µM*, ASM inhibitor -2%, TGFb SMAD3 inh -12%, IL-1B inflam inh 0, HepG2 tox -2% and TDP1 cell noCPT 23µM*.
For N#CC1=C2SCN(c3ccccc3)CN2C(=O)CC1c1cccs1 (stereo unspecified) the results were DT40 TDP1 CPT -5%, ASM inhibitor -1%, TGFb SMAD3 inh -6%, IL-1B inflam inh inconclusive, HepG2 tox -2% and TDP1 cell noCPT -17%.
Screening Cc1cc(=O)n2nc(N3CCC(C(=O)Nc4ccc(C(C)C)cc4)CC3)sc2n1 returned DT40 TDP1 CPT inconclusive, TGFb SMAD3 inh inconclusive, HepG2 tox -1% and TDP1 cell noCPT inconclusive.
Screening CCc1ccc(-c2nc(CN3CCC(C(=O)NCCc4ccc(Cl)cc4)CC3)c(C)o2)cc1 returned DT40 TDP1 CPT -10%, TGFb SMAD3 inh 1%, HepG2 tox -16% and TDP1 cell noCPT inconclusive.
For CCCCc1ccc(NC(=O)COC(=O)c2ccccc2OCC(=O)Nc2ccc(Br)cc2)cc1 the results were DT40 TDP1 CPT 11µM*, TGFb SMAD3 inh 12%, HepG2 tox 0% and TDP1 cell noCPT inconclusive.
Cc1ccc2cc(CCNC(=O)c3cc4ccccc4o3)c(=O)[nH]c2c1C was read as DT40 TDP1 CPT inconclusive, ASM inhibitor -20%, TGFb SMAD3 inh inconclusive, IL-1B inflam inh -9, HepG2 tox -23% and TDP1 cell noCPT inconclusive.
CCCCCCCCN1C(=O)[C@H](CC(=O)NCc2ccc(OC)c(OC)c2)C[C@@]2(C(=O)OCC)CCC=C12 was read as DT40 TDP1 CPT inconclusive, IL-1B inflam inh -77* and TDP1 cell noCPT 21µM*.
For CN(C)CCCN(C(=O)c1ccc(S(=O)(=O)N2CCc3ccccc3C2)cc1)c1nc2c(F)cc(F)cc2s1 the results were DT40 TDP1 CPT inconclusive, ASM inhibitor -15%, TGFb SMAD3 inh -22%, IL-1B inflam inh inconclusive, HepG2 tox -27% and TDP1 cell noCPT inconclusive.
Screening CCOC(=O)c1cccc(NC(=O)COc2ccc([N+](=O)[O-])cc2)c1 returned DT40 TDP1 CPT inconclusive, ASM inhibitor -3%, TGFb SMAD3 inh -14%, IL-1B inflam inh 10, HepG2 tox -8% and TDP1 cell noCPT inconclusive.
`O=C1C2CCCCN2C(=O)N1CCCCN1CCN(c2cccc(C(F)(F)F)c2)CC1` (stereo unspecified) gave DT40 TDP1 CPT 10µM*, ASM inhibitor 2%, TGFb SMAD3 inh -17%, IL-1B inflam inh inconclusive, HepG2 tox -16% and TDP1 cell noCPT inconclusive.
For O=C(Nc1cccc(C(F)(F)F)c1)c1cccnc1NCCO the results were DT40 TDP1 CPT -7%, ASM inhibitor 55%, TGFb SMAD3 inh 13%, IL-1B inflam inh 31, HepG2 tox -4% and TDP1 cell noCPT 5%.
COC(=O)[C@@]12C[C@@H](CC(=O)NCc3ccc(C)o3)C(=O)N(Cc3ccc4c(c3)OCO4)C1=CCC(C)(C)C2 was read as DT40 TDP1 CPT 21µM*, IL-1B inflam inh inconclusive and TDP1 cell noCPT 12µM*.
`O=c1cnc2cnc(Oc3ccccc3)nc2n1C[C@H]1CCCO1` gave DT40 TDP1 CPT -16% and TDP1 cell noCPT inconclusive.
Screening COc1cc(NS(=O)(=O)c2cn(C)cn2)cc(OC)c1OC returned DT40 TDP1 CPT -7%, ASM inhibitor 3%, TGFb SMAD3 inh 10%, IL-1B inflam inh -5, HepG2 tox 5% and TDP1 cell noCPT 27%.
Cc1nn(CC(=O)NCCc2ccccc2)c(=O)c2cccn12 was read as DT40 TDP1 CPT 9%, ASM inhibitor 3%, TGFb SMAD3 inh -10%, IL-1B inflam inh 0, HepG2 tox -4% and TDP1 cell noCPT -8%.
`CC(C)Cc1nnc(NC(=O)CCC(=O)N2CCN(C3CCCC3)CC2)s1` gave DT40 TDP1 CPT -9%, ASM inhibitor 0%, TGFb SMAD3 inh inconclusive, IL-1B inflam inh 6, HepG2 tox 3% and TDP1 cell noCPT 21%.
`CC1CN(c2nc(-c3ccc(Br)cc3)nnc2-c2ccccc2)CC(C)N1` (stereo unspecified) gave DT40 TDP1 CPT 13µM*, ASM inhibitor 0%, TGFb SMAD3 inh -3%, IL-1B inflam inh -105*, HepG2 tox -2% and TDP1 cell noCPT 10µM*.
